“And” between values parts separate entries of the source, which are not always exact repeats. Equal values may be shown once. More than one record can exist for a structure, and the calls need not agree. The source made the active and inactive calls.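 Rule for the calls, unless noted: active = compound raises GLP1 secretion from the human gut endocrine cells, with no numeric limit stated; inactive = the rest.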
Tests used:
[1] = Wnt pathway potentiators raising nuclear beta-catenin – imaging, WNT3A-conditioned medium, mouse C2C12, NPC library, primary screen (AID 1117326; in the data active = nuclear beta-catenin stimulation mostly above about 4.2%, no sharp cut-off; inactive = mostly below about 10%); conditions: stronger effect = higher value
[2] = stimulators of insulin release from INS-1E, primary screen, cell-based, 5 mM glucose, NPC library (AID 1117329;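 active = compound raises insulin release from rat beta cells at 5 mM glucose, no numeric limit stated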); conditions: rat INS-1E insulin secretion, at 10 µM, stronger effect = higher value
[3] = growth inhibition of GSK3B-pretreated HCT116 cells – cell-based, CellTiter-Glo, 0.2 to 20 µM (AID 1117336;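 active = compounds lowering colon cancer cell viability after pretreatment blocking the GSK3B kinase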); conditions: HCT116 viability after GSK3B inhibitor, at 20 µM, stronger effect = higher value
[4] = inhibition of endothelial tube formation, primary screen, imaging, VEGF stimulated, CD31 staining, tube area, NPC library (AID 1117340;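 active = compound that reduces growth-factor-driven endothelial tube area in a mixed cell culture, no cutoff stated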); conditions: VEGF-stimulated ADSC/ECFC co-culture, at 10 µM, stronger effect = higher value
[5] = GLP1 release stimulators, primary, NCI-H716, NPC library (AID 1117341); conditions: NCI-H716 cells, at 10 µM, stronger effect = higher value
[6] = HCT116 colon cancer cell growth inhibition, primary screen, CellTiter-Glo luminescence, NPC library (AID 1117342;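 active = compounds that lower survival of HCT116 colon cancer cells in the luminescence readout, no numeric limit stated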); conditions: at 20 µM (top of the series)
[7] = reduced SW480 viability measured with CellTiter-Glo, NPC library, primary (AID 1117343;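 active = compounds that lower viability of the colon cancer cells in the luminescence readout, with no numeric limit stated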); conditions: CellTiter-Glo luminescence; at 20 µM (top of the series)
[8] = NPC library primary testing for decreased DLD-1 cell viability via CellTiter-Glo (AID 1117346;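 active = compounds that lower survival of DLD-1 colon cancer cells in the luminescence readout, no cutoff given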); conditions: DLD-1 viability, CellTiter-Glo luminescence; at 20 µM (top of the series)
[9] = molecular target: 6-phosphogluconate dehydrogenase, decarboxylating (Homo sapiens) (UniProt P52209); experiment: inhibition of human phosphogluconate dehydrogenase – biochemical, recombinant enzyme, NADPH absorbance, primary screen (AID 1159550;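 active = at least 20% inhibition of 6-phosphogluconate dehydrogenase activity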); conditions: recombinant 6PGD, NADPH absorbance 341 nm; at 10 µM; stronger effect = higher value
[10] = EMT-state selective cytotoxicity in co-culture – imaging, PC-3E GFP, TEM4-18 mCherry, primary screen (AID 1345086;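 active = compounds killing one labelled cell type while sparing the other, by normalised counts and ratio limits, not self-fluorescent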;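 for all read-outs here: cells exposed to compound for 72 h before imaging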;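 for red/green cell ratio (normalised): normalised mesenchymal count divided by normalised epithelial count so high means epithelial killing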); conditions: PC-3E GFP / TEM4-18 mCherry co-culture, imaging cell counts, at 1 µM; for red/green cell ratio (normalised): actives lie on both sides
[11] = test system: Aerobactin synthetase IucA (Klebsiella pneumoniae hvKP1); experiment: IucA enzyme inhibition, primary screen, biochemical, Spectrum library (AID 1346200; call rule not given here;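 note: 100% = wells without compound and 0% = wells lacking enzyme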); conditions: malachite green pyrophosphate, A620, at 8 µM, stronger effect = lower value
[12] = MELAS cybrid and Rieske KO viability enhancers – cell-based, MELAS cybrids, Rieske KO mouse fibroblasts, CellTiter-Glo, primary screen (AID 1508586;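 active = mean z-score across replicates of 1.96 or higher in either the MELAS or the Rieske mutant cell line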;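 note: z relative to plate mean and SD of compound and empty wells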); conditions: low glucose
[13] = molecular target: NAD(+) hydrolase SARM1 (Homo sapiens) (UniProt Q6SZW1); experiment: blocking NAD cleavage by SARM1 SAM-TIR – cell lysate, NAD-Glo luminescence (AID 1508614;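 active = compound whose remaining NAD level is above about 45 nM, limit read from the data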;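 note: higher remaining NAD means stronger inhibition of SARM1 NADase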); conditions: SAM-TIR HEK293T lysate NADase, at 1 µM, stronger effect = higher value
[14] = molecular target: Mitogen-activated protein kinase 7 (Homo sapiens) (UniProt Q13164); experiment: Gal4-ERK5 driven luciferase induction – cell-based, HTS, primary screen (AID 1508626;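 active = luciferase signal above three times the same-plate solvent-only control wells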;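 note: luciferase driven by Gal4-ERK5 fusion binding five Gal4 sites before minimal TATA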); conditions: HeLa Gal4-ERK5 transactivation, 18 h, at 5 µM, stronger effect = higher value
[15] = yeast 75Q aggregation reduction – 75Q-TubU reporter (AID 1593); conditions: Yeast 75Q polyglutamine aggregation reporter
[16] = blockers of cytochrome c efflux from mitochondria – biochemical, purified mitochondria (AID 1603); conditions: stronger effect = lower value;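 note: mouse liver mitochondria challenged with calcium chloride; signal normalized to the plate average as 100%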
[17] = polyglutamine aggregate formation blockers (AID 1604); conditions: polyglutamine-induced protein aggregation inhibition assay; stronger effect = higher value; tested at 2.5 µM
[18] = P. berghei load reduction in hepatocytes – cell-based, HepG2, luciferase luminescence, HepG2 viability, primary screen (AID 624349; in the data active = parasite load remaining mostly below about 12%, no sharp cut-off; inactive = mostly above about 10%;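 note: 100% = mean of DMSO negative control wells on the same plate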); conditions: P. berghei liver stage in HepG2, luciferase luminescence, concentration not given here; parasite load remaining: stronger effect = lower value; viability: measured here: HepG2 viability without parasites
[19] = galactose survival enhancers in mitochondrial complex I cybrids – cell-based, galactose medium, ATP luminescence, primary screen (AID 1645843;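 active = z-score of at least 1.8 in each of two replicates, scored against plate mean and spread of sample wells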;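 note: positive z means more ATP and so rescue of galactose-driven cybrid death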); conditions: complex I mutant cybrid cells, 72 h, stronger effect = higher value
[20] = viability loss with induced miR-34 in A549 – imaging, A549 dox-inducible miR-34, nuclei and caspase counts, primary screen (AID 1347080;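 active = compounds whose cell count with miR-34 switched on is under 0.7 times the count with it off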); conditions: A549 miR-34 inducible, Hoechst nuclei count, 48 h
[21] = measured here: epithelial PC-3E GFP cell survival
[22] = measured here: mesenchymal TEM4-18 mCherry cell survival
[23] = MELAS cybrid survival, CellTiter-Glo 48 h, stronger effect = higher value
[24] = Rieske KO mouse fibroblast survival, CellTiter-Glo 72 h

6-phosphogluconate dehydrogenase, decarboxylating (Homo sapiens), sequence (P52209 whole entry, looked up): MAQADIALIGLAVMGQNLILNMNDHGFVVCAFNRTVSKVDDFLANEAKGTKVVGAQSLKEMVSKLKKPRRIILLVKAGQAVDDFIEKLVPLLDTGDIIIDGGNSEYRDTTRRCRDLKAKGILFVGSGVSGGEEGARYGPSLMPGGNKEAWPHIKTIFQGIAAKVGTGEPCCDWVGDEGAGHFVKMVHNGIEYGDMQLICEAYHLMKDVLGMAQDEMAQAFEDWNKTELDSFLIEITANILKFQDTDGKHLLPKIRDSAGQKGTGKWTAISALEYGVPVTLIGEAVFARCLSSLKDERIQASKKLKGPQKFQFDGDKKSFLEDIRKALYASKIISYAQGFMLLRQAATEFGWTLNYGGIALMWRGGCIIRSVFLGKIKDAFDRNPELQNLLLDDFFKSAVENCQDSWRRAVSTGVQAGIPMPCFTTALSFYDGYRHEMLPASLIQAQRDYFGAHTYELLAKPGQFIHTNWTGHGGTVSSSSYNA
NAD(+) hydrolase SARM1 (Homo sapiens), sequence (Q6SZW1 whole entry, looked up, the tested form may be a part): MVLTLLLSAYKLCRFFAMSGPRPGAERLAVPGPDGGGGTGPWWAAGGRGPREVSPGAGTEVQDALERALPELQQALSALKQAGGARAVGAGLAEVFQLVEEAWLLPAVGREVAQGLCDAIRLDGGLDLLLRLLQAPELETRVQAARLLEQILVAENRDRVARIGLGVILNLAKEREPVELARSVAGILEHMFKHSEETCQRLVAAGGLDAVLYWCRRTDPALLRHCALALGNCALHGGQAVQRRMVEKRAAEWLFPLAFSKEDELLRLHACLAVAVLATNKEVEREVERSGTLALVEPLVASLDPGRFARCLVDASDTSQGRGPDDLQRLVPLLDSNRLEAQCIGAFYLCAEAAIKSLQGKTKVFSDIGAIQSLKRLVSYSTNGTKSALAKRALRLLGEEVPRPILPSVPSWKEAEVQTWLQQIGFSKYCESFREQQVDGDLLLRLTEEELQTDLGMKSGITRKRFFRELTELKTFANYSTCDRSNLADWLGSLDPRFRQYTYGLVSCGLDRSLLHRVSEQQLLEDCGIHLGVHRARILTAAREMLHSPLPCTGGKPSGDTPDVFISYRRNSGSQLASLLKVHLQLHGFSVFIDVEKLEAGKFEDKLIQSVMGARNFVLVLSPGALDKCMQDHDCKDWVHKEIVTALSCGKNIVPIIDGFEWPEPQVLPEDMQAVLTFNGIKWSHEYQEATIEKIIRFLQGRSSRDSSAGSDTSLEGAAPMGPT
Mitogen-activated protein kinase 7 (Homo sapiens), sequence (Q13164 whole entry, looked up, the tested form may be a part): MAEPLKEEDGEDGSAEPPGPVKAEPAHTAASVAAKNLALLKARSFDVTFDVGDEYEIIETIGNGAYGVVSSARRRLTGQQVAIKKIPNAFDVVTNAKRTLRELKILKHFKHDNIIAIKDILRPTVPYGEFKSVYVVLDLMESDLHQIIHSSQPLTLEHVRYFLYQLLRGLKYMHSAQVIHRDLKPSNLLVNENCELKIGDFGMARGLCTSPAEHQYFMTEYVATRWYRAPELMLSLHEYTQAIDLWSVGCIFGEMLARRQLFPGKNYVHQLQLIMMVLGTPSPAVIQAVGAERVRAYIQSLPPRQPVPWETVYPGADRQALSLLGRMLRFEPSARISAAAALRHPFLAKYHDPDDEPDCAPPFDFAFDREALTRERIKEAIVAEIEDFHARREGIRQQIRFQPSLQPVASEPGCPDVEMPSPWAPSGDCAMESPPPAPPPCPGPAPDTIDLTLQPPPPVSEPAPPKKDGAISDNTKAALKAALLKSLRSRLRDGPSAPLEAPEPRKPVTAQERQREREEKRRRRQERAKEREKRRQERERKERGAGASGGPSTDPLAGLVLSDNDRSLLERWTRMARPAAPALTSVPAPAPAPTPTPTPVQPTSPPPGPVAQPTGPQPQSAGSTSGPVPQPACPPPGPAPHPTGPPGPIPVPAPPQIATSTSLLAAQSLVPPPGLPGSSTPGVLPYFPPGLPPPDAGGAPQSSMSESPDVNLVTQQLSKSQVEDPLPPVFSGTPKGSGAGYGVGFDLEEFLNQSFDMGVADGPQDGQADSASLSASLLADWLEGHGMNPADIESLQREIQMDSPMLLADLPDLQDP

## CC(NC(C)(C)C)C(=O)c1cccc(Cl)c1 (configuration not stated)
[1]; at 10 µM
  nuclear beta-catenin stimulation: -0.1% (inactive)
[1]; stimulation, at 2 µM
  nuclear beta-catenin stimulation: 7.1%
[2]
  insulin secretion stimulation: 0.3% (inactive)
[3]
  viability decrease: -43.9% (inactive)
[4]
  tube area decrease: 9.3% (inactive)
[5]
  GLP1 secretion stimulation: 0.3% (inactive)
[6]
  inhibition of viability: 9.97% (inactive)
[7]
  viability decrease (inhibition): 30.2% (inactive)
[8]
  viability decrease (inhibition): -10.5% (inactive)
[9]
  inhibition: -4.52% (inactive)
[10]
  red/green cell ratio (normalised): 1.12 (inactive)
[10]; [21]
  normalised cell number: 1.04
[10]; [22]
  normalised cell number: 1.16
[11]
  activity remaining: 97% (inactive)
[12]; [23]
  z-score: -0.0615 (inactive) and 0.02 (inactive) and 0.556 (inactive)
[12]; [24]
  z-score: -0.319 and -0.308 and 0.695
[13]
  remaining NAD: 10 nM (inactive)
[14]
  luciferase signal: 52 AU (inactive)

## Oc1ccccc1-c1ccccc1
[1]; at 10 µM
  nuclear beta-catenin stimulation: 0.6% (inactive)
[1]; stimulation, at 2 µM
  nuclear beta-catenin stimulation: -0.1%
[2]
  insulin secretion stimulation: -2.4% (inactive)
[3]
  viability decrease: -2.35% (inactive)
[4]
  tube area decrease: -3.5% (inactive)
[5]
  GLP1 secretion stimulation: -1.2% (inactive)
[6]
  inhibition of viability: -18.2% (inactive)
[7]
  viability decrease (inhibition): 15.3% (inactive)
[8]
  viability decrease (inhibition): 8.7% (inactive)

## CCCC1CCCCN1 (configuration not stated)
[1]; at 10 µM
  nuclear beta-catenin stimulation: 0.5% (inactive)
[1]; stimulation, at 2 µM
  nuclear beta-catenin stimulation: 0.1%
[2]
  insulin secretion stimulation: -0.9% (inactive)
[3]
  viability decrease: -0.7% (inactive)
[4]
  tube area decrease: 2.4% (inactive)
[5]
  GLP1 secretion stimulation: 0% (inactive)
[6]
  inhibition of viability: -0.2% (inactive)
[7]
  viability decrease (inhibition): 8% (inactive)
[8]
  viability decrease (inhibition): -1.85% (inactive)
[9]
  inhibition: 18.6% (inactive)

## CN1C(=O)CCS(=O)(=O)C1c1ccc(Cl)cc1 (configuration not stated)
[15]
  score: 0.89
[16]
  cytochrome c release ratio: 0.72
[17]
  inhibition of aggregation: 72.7%
[18]
  parasite load remaining: 65% (inactive) and 73.4% (inactive)
  viability: 112% and 75.6%
[1]; at 10 µM
  nuclear beta-catenin stimulation: 0.2% (inactive)
[1]; stimulation, at 2 µM
  nuclear beta-catenin stimulation: 3.4%
[2]
  insulin secretion stimulation: 0.4% (inactive)
[3]
  viability decrease: -22.1% (inactive)
[4]
  tube area decrease: 3.9% (inactive)
[5]
  GLP1 secretion stimulation: 3.4% (inactive)
[6]
  inhibition of viability: -1.4% (inactive)
[7]
  viability decrease (inhibition): 2.8% (inactive)
[8]
  viability decrease (inhibition): -11.9% (inactive)
[9]
  inhibition: -16% (inactive)
[10]
  red/green cell ratio (normalised): 1.12 (inactive)
[10]; [21]
  normalised cell number: 0.96
[10]; [22]
  normalised cell number: 1.07
[11]
  activity remaining: 123% (inactive)
[12]; [23]
  z-score: -0.135 (inactive) and 0.131 (inactive)
[12]; [24]
  z-score: 0.8 and -0.00931
[13]
  remaining NAD: 10 nM (inactive)
[19]
  z-score: 0.35 (inactive) and 0.81 (inactive)

## C[C@@H]1C[C@@H]([C@H](O)CC2CC(=O)NC(=O)C2)C(=O)[C@@H](C)C1
[15]
  score: 0.04
[16]
  cytochrome c release ratio: 1.07
[17]
  inhibition of aggregation: 91.3%
[18]
  parasite load remaining: -0.1% (active) and 5.12% (inactive) and 0% (inactive)
  viability: 87.3% and 76.3% and 87.1%
[1]; at 10 µM
  nuclear beta-catenin stimulation: 28.9% (inactive)
[1]; stimulation, at 2 µM
  nuclear beta-catenin stimulation: 25.8%
[2]
  insulin secretion stimulation: -1% (inactive)
[3]
  viability decrease: 88.7% (active)
[4]
  tube area decrease: 103% (active)
[5]
  GLP1 secretion stimulation: -4.7% (inactive)
[6]
  inhibition of viability: 78.7% (active)
[7]
  viability decrease (inhibition): 68.4% (active)
[8]
  viability decrease (inhibition): 67.6% (active)
[9]
  inhibition: -13.3% (inactive)
[10]
  red/green cell ratio (normalised): 0.97 (inactive)
[10]; [21]
  normalised cell number: 0.98
[10]; [22]
  normalised cell number: 0.96
[11]
  activity remaining: 112% (inactive)
[20]; stronger effect = lower value
  fold change: 1.05 (inactive) and 0.852 (inactive)
[20]; measured here: relative caspase fold change +Dox/-Dox
  fold change: 1.03 and 1.84
[20]; measured here: total cells with miR-34 induction, stronger effect = lower value
  cell count: 2100 and 2650
[20]; measured here: total cells without miR-34 induction
  cell count: 1990 and 3110
[12]; [23]
  z-score: -0.121
[12]; [24]
  z-score: 4.57
[13]
  remaining NAD: 10 nM (inactive)
[14]
  luciferase signal: 20 AU (inactive)
